The values below come from PubChem BioAssay.

In assay [1] the test system is Aerobactin synthetase IucA (Klebsiella pneumoniae). Description: inhibition of K. pneumoniae IucA enzyme – biochemical, Tocris library, absorbance (AID 1345561; call rule not given here;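 note: 100% = enzyme without compound and 0% = no enzyme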). The settings on record: purified IucA enzyme assay, absorbance (OD) read-out; stronger effect = lower value;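 tested at 8 µM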.
Assay [2] is described as follows: viability loss with induced miR-34 in A549 – imaging, A549 dox-inducible miR-34, nuclei and caspase counts, primary screen (AID 1347080). The settings on record: A549 miR-34 inducible, Hoechst nuclei count, 48 h.
A short description of assay [3]: galactose survival enhancers in mitochondrial complex I cybrids – cell-based, galactose medium, ATP luminescence, primary screen (AID 1645843;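 active = z-score of at least 1.8 in each of two replicates, scored against plate mean and spread of sample wells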;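 note: positive z means more ATP and so rescue of galactose-driven cybrid death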). The settings on record: complex I mutant cybrid cells, 72 h, stronger effect = higher value.
The mark [4] stands for this setting: stronger effect = lower value, cell number ratio, induced over uninduced.
Setting [5] is: measured here: relative caspase fold change +Dox/-Dox.
[6] abbreviates: measured here: total cells with miR-34 induction, stronger effect = lower value.
Where [7] appears, read: measured here: total cells without miR-34 induction.

Each structure is given as a SMILES string. Several values for one entry are separate records, joined by “and”; a condition that tells them apart may be missing. Equal values may be shown once. Activity calls are given as the source filed them.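 Rule for the calls, unless noted: active = compounds whose cell count with miR-34 switched on is under 0.7 times the count with it off; inactive = the rest.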

As for `c1ccc(N2CCN(Cc3nc4ccccc4[nH]3)CC2)nc1`, the remaining activity in assay [1] was 78.8% (inactive). In addition, the figures for the fold change in assay [2] (setting [4]) and in assay [2] (setting [5]) were 0.909 (inactive) and 2.02, respectively. In addition, the cell count was found to be 8260 in assay [2] (setting [6]) and 9090 in assay [2] (setting [7]). Moreover, in assay [3], the z-score is 0.04 (inactive).

Consider `OC[C@H]1NC[C@@H](O)[C@@H](O)[C@@H]1O`, for which the remaining activity in assay [1] is 123% (inactive). Also, the fold change in assay [2] (setting [4]) was 0.958 (inactive) and 0.973 (inactive); in assay [2] (setting [5]) it was 0.787 and 0.709. Besides, the cell count in assay [2] (setting [6]) was 4950 and 9630; in assay [2] (setting [7]) it was 5160 and 9890. Further, in assay [3], the z-score was -0.17 (inactive).

As for `COC(=O)C(Cc1ccc(OCCn2c(=O)sc3cc(C(=O)c4ccccc4)ccc32)cc1)C(=O)OC`, in assay [1], the remaining activity is 104% (inactive). The fold change is 0.909 (inactive) in assay [2] (setting [4]) and 1.26 in assay [2] (setting [5]). The figures for the cell count in assay [2] (setting [6]) and in assay [2] (setting [7]) were 8190 and 9020, respectively. Besides, the z-score in assay [3] is -0.89 (inactive).

For `N[C@@H](Cc1cc(-c2ccc(Cl)cc2Cl)cc(CP(=O)(O)O)c1O)C(=O)O`, in assay [1], the remaining activity was 115% (inactive). Also, the fold change in assay [2] (setting [4]) was 0.913 (inactive); in assay [2] (setting [5]) it was 0.553. For the same molecule, the cell count was 8540 in assay [2] (setting [6]) and 9350 in assay [2] (setting [7]). Besides, in assay [3], the z-score is 0.635 (inactive).

On to `COC(=O)C1=C(C)NC(C)=C(C(=O)OCCSc2ccccc2)C1C` (centres undefined), for which the remaining activity in assay [1] was 91.1% (inactive). Moreover, the fold change was 0.923 (inactive) and 0.85 (inactive) in assay [2] (setting [4]); 0.923 and 0.966 in assay [2] (setting [5]). The cell count was 2710 and 6700 in assay [2] (setting [6]); 2930 and 7880 in assay [2] (setting [7]). In addition, the z-score in assay [3] is -0.87 (inactive).

Take `CC(C)(C)c1cc(C(=O)/C=C/c2ccc(C(=O)O)cc2)cc(C(C)(C)C)c1`: in assay [1], the remaining activity was 108% (inactive). Also, the figures for the fold change in assay [2] (setting [4]) and in assay [2] (setting [5]) were 1.11 (inactive) and 1.56, respectively. Also, the figures for the cell count in assay [2] (setting [6]) and in assay [2] (setting [7]) were 1370 and 1240, respectively. For the same molecule, the z-score in assay [3] is -0.69 (inactive).

With `C[C@]12CC[C@@H]3c4ccc(O)cc4C[C@@H](CCCCCCCCCS(=O)CCCC(F)(F)C(F)(F)F)C3[C@@H]1CC[C@@H]2O` (some centres undefined), in assay [1], the remaining activity is 117% (inactive). For the same molecule, the fold change in assay [2] (setting [4]) was 0.929 (inactive); in assay [2] (setting [5]) it was 0.852. The cell count is 6320 in assay [2] (setting [6]) and 6800 in assay [2] (setting [7]). Further, the z-score in assay [3] was 0.9 (inactive).

For the molecule `N[C@H](C(=O)O)c1ccc(C(=O)O)c(C(=O)O)c1`, the remaining activity in assay [1] is 126% (inactive). Further, the fold change is 0.986 (inactive) in assay [2] (setting [4]) and 0.559 in assay [2] (setting [5]). Moreover, the cell count in assay [2] (setting [6]) turned out to be 9860; in assay [2] (setting [7]) it was 10000. For the same molecule, the z-score in assay [3] was -0.145 (inactive).

For the molecule `c1ccc2nc(C3=NCCN3)cnc2c1`, the remaining activity in assay [1] is 98.4% (inactive). In addition, the fold change in assay [2] (setting [4]) is 0.983 (inactive); in assay [2] (setting [5]), 0.854. The cell count came out at 9150 in assay [2] (setting [6]) and 9300 in assay [2] (setting [7]). Moreover, in assay [3], the z-score was 0.085 (inactive).

With `NC(N)=Nc1ccc(Cl)cc1`, in assay [1], the remaining activity was 81.8% (inactive). Further, the fold change is 0.948 (inactive) in assay [2] (setting [4]) and 0.891 in assay [2] (setting [5]). Moreover, the cell count in assay [2] (setting [6]) worked out at 8620; in assay [2] (setting [7]), 9100. Besides, in assay [3], the z-score was -0.49 (inactive).

`C[N+](C)(C)CCCCCNCC12CC3CC(CC(C3)C1)C2`: the remaining activity in assay [1] was 117% (inactive). In addition, the fold change is 0.943 (inactive) in assay [2] (setting [4]) and 0.772 in assay [2] (setting [5]). Moreover, the values for the cell count in assay [2] (setting [6]) and in assay [2] (setting [7]) were 8560 and 9080, respectively. Besides, the z-score in assay [3] is -0.15 (inactive).

On to `O=c1[nH]c2cc(Cl)ccc2c(O)c1-c1cccc(Oc2ccccc2)c1`, for which, in assay [1], the remaining activity is 103% (inactive). In addition, the results for the fold change in assay [2] (setting [4]) and in assay [2] (setting [5]) were 0.963 (inactive) and 0.827, respectively. The cell count was found to be 8760 in assay [2] (setting [6]) and 9100 in assay [2] (setting [7]). For the same molecule, the z-score in assay [3] was 0.335 (inactive).

Regarding `Cc1ccc2c(=O)c3ccccc3n(CCCN)c2c1C`, the remaining activity in assay [1] is 96.6% (inactive). Besides, the fold change is 1.17 (inactive) in assay [2] (setting [4]) and 1.36 in assay [2] (setting [5]). In addition, the cell count in assay [2] (setting [6]) is 2370; in assay [2] (setting [7]) it was 2020. For the same molecule, in assay [3], the z-score is -0.58 (inactive).

Take `C[C@@]1(O)[C@H](O)[C@@H](CO)O[C@H]1n1cnc2c(NC3CCCC3)nc(Cl)nc21`: in assay [1], the remaining activity was 118% (inactive). Further, the figures for the fold change in assay [2] (setting [4]) and in assay [2] (setting [5]) were 1.01 (inactive) and 1.12, respectively. Further, the cell count in assay [2] (setting [6]) came out at 7690; in assay [2] (setting [7]) it was 7600. For the same molecule, the z-score in assay [3] was 0.755 (inactive).
